Bioassay records: PubChem, National Center for Advancing Translational Sciences (NCATS)
The list is not random: actives were taken first. Their share in the collection is about 1.2%.
Pin1 inh: human Pin1 inhibition. AID 504891. Pin1 FP peptide displacement, HiFluor488, 10 min. Q13526. Potency, µM (doses to about 115 µM), without a hit: at the top dose activity, negative = inhibition, most hits filed as inhibitors. 0.009% of 390,000 active; active = well fitted inhibition curve with a large enough effect in the polarisation, with a control signal flat, not every such curve was filed as active; inconclusive = small, poorly fitted or top-dose-only effect, or effect the other way, or a change in a side signal; inactive = no such curve, though single readings can be large or run the other way; the % refers to the polarisation; also: potency is read from the fitted curve at half-maximal effect
KCNH2 3.1 block: KCNH2 3.1 (human) potassium channel inhibition; 0.95% of 340,000 active; U2OS KCNH2 3.1, thallium flux FluxOr; stronger effect = lower value; activity change, % (tested at about 1.8 µM); AID 720553;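 active = maximum activity change below -70%; inconclusive = maximum activity change from -70% to -50%; inactive = maximum activity change above -50%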;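 also: thallium influx rate constant from kinetic fluorescence after stimulation buffer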
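Kinetic fluorescence (2 min after stimulation buffer) measures Tl+ influx through KCNH2 3.1 expressed by viral transduction in U2OS cells; the rate constant is normalized against DMSO controls serving as positive and negative references.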
KCNH2 WT inh: KCNH2 (human, wildtype) channel inhibition. 0.37% of 340,000 active. U2OS, BacMam KCNH2, thallium flux FluxOr; stronger effect = lower value. Q12809. activity change, % at 1.84 µM;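 active = maximum activity change below -70%; inconclusive = maximum activity change between -70% and -50%; inactive = maximum activity change above -50%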
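U2OS cells transduced with wild-type KCNH2 virus are loaded with FluxOr dye for 45 min, and thallium flux is measured in kinetic reads before and after stimulation buffer. Rate constants are normalized to DMSO controls.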
PGK inhibitor: inhibitors of T. brucei phosphoglycerate kinase; Potency, µM (highest dose often 57.5 µM), inactives show top-dose activity change, negative = inhibition, usual class: inhibitors; 0.043% of 380,000 active; AID 602233; PGK/GAPDH coupled, Kinase-Glo luminescence, 60 min; P07378; also: potency is read from the fitted curve at half-maximal effect; nearly all actives have a fitted effect of over 60% in size
Target sequence (P07378 whole entry, looked up): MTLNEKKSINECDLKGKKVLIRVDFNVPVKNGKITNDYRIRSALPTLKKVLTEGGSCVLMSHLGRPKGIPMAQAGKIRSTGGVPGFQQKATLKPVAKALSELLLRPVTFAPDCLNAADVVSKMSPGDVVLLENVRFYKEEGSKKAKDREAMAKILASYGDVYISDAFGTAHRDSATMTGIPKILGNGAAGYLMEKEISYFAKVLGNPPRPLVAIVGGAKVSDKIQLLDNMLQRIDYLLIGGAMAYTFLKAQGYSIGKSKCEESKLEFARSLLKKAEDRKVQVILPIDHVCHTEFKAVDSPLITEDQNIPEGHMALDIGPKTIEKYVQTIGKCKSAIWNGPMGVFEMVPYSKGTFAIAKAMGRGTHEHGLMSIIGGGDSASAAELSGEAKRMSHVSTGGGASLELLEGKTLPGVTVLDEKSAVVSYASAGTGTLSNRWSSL
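Luminescent ATP detection (Kinase-Glo Plus) follows a 60-minute room-temperature incubation, with wells lacking PGK as controls. Buffer: 100 mM TEA (pH 7.6), 5 mM MgCl2, 0.01% Tween-20. Coupling enzyme GAPDH (100 nM final) supplies unstable 1,3-BPG in-well.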
RGS4 inhibitor: blocks human RGS4-accelerated GTP hydrolysis; P49798; Transcreener GDP fluorescence polarization, RGS4-accelerated GTP hydrolysis; Potency, µM (doses to about 114 µM), without a hit: top-dose activity change, negative = inhibition, most hits filed as inhibitors; 0.039% of 390,000 active; AID 504845; also: potency is read from the fitted curve at half-maximal effect; nearly all actives have a fitted effect of over 75% in size
Target sequence (P49798 whole entry, looked up): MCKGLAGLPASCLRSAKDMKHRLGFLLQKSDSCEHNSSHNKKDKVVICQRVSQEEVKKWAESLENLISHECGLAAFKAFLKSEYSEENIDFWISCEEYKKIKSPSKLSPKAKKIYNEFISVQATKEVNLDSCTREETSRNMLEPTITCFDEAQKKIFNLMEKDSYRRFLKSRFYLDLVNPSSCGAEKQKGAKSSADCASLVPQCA
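MLSMR compounds (23 nl, pin-transferred) preincubated 10 min at room temperature with a 500nM (2x) first reagent, then RGS4 at 900nM (2x) plus Transcreener GDP mix added; fluorescence polarization (620/688 nm) read before and after 90 min at 30 °C.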
GCN5L2 inh: inhibitors of human GCN5L2 histone acetyltransferase; Q92830; GCN5L2 HAT assay, ThioGlo1 CoA-SH fluorescence; Potency, µM (doses to about 58.9 µM), for inactives: at the top dose activity change, negative = inhibition, most hits filed as inhibitors; 0.21% of 390,000 active; also: potency is read from the fitted curve at half-maximal effect
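qHTS, 1536-well. 20nM enzyme, pH 7.5 HEPES/EDTA/Tween-20 buffer; 15 min compound preinc., RT. Start: 75uM H3(1-25), 70uM AcCoA, 50uM ThioGlo1. Read Ex340/Em540 at t=0 (autofluorescence flag) and t=20 min.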
Active calls of the source: *; i = inactive; ? = inconclusive; . = no result given; ! = repeats disagree; [ ] = remark or other dose. Unless noted, calls follow the shape of the dose curve; as a rule, active = well fitted curve in the direction sought with a large enough effect; inconclusive = small, poorly fitted or top-dose-only effect, or another doubt; inactive = no such curve, though single readings can be large; an effect the other way counts as inactive or inconclusive. % is scaled to controls: 0 for no effect and ±100 for the full control effect.

SMILES	Pin1 inh	KCNH2 3.1 block	KCNH2 WT inh	PGK inhibitor	RGS4 inhibitor	GCN5L2 inh
CCOC(=O)C1(CCc2ccccc2)CCN(C(=O)c2occc2C)CC1	-5.9%	0.7	-0.1	i	-5.4%	-0.4%
CCS(=O)(=O)N1CC(=O)N(c2cc(C)cc(C)c2)C(C)(C(=O)NC2CCCCC2)C1 (configuration not stated)	-5.5%	.	.	-9.3%	-22.5%	-3.0%
COc1cccc(CN2CCC(N(CCc3ccccc3)Cc3ccccc3)CC2)c1OC	-5.0%	-90.7*	20.0	-8.5%	-17.4%	0.8%
Cc1cccc(/C=N/NC(=O)CN2CCCCCCC2)c1	-4.4%	18.1	6.8	-7.8%	2.3%	1.7%
CCOC(=O)c1cc(-c2ccccc2)n(CCC(=O)Nc2nc3c(C)cccc3s2)c1C	5.8%	.	.	-8.6%	-2.6%	-4.8%
Cc1ccccc1C(=O)Nc1ccnn1C1CCN(C(C)Cc2ccccc2F)CC1 (configuration not stated)	?	-75.8*	2.5	i	4.8%	-16.5%
Cc1snc(SCC(=O)c2ccc(F)cc2)c1C#N	-2.1%	-23.7	0.4	7.8%	-5.5%	-19.4%
CC1(C)CCC2(C(=O)O)CC[C@]3(C)C(=CCC4[C@]5(C)CCC(O)C(C)(C)C5C(O)C[C@]43C)C2C1 (some centres not stated)	.	.	.	.	.	26.6%
Cc1ccc(CNC(=O)Cn2cc(S(=O)(=O)Cc3ccccc3F)c3ccccc32)cc1	14.8%	.	.	-9.3%	-26.8%	-7.0%
CC(C)Nc1ccc(Nc2ccnc3cc4ccccc4cc23)cc1	11.2%	-91.0*	3.8	-1.3%	?	-27.3%
CN1CCN(c2ccc(NC(=S)NC(=O)c3cccc4c(Br)cccc34)cc2)CC1	0.4%	-82.7*	-36.5	-0.9%	-37.7%	-1.4%
COc1ccccc1CN1CCC2(CC1)CCN(S(C)(=O)=O)CC2	.	.	.	.	.	13.6%
Cc1cccc(-n2ncc(C#N)c2N)c1	2.3%	16.0	11.9	-3.4%	-10.4%	2.3%
Cc1ccc(S(=O)(=O)/N=C2\SC(CC(=O)Nc3ccc(F)cc3)C(=O)N2c2ccccc2)cc1 (configuration not stated)	21.7%	-5.0	-2.8	12.0%	8.8%	-5.4%
COc1ccc(CNC(=O)CN(C)Cc2ccc(SC)cc2)cc1	-12.3%	-77.9*	-9.1	-4.3%	-40.0%	-4.3%
CCOc1ccc(CC(=O)N2CCC3(CC2)NCCc2[nH]cnc23)cc1	3.3%	-3.5	-9.6	-7.3%	15.2%	1.8%
Cc1cccc(C)c1N1C(=O)[C@@H]2C(c3ccccc3Cl)=NO[C@@H]2C1=O	5.2%	-11.5	-11.9	6.0%	10.2%	-3.9%
O=C(c1cnn2c(C(F)F)cc(C3CC3)nc12)N1CCCC1	0.3%	-98.5*	-2.5	-3.2%	5.9%	-3.0%[0.501 µM]
COc1ccc(C(CC(=O)O)c2ccc3c(c2)OCO3)cc1 (configuration not stated)	-0.2%	10.3	7.9	7.3%	-13.1%	1.2%
Cc1cc(C)nc(/N=C(\N)Nc2cccc(OCc3ccccc3)c2)n1	-2.0%	?	1.6	-4.0%	17.4%	-0.1%
Fc1ccc(Nc2nc(NCc3ccco3)c3ccccc3n2)cc1	?	-91.9*	-12.6	3.4%	5.2%	-4.4%
COCCN(CC1CCCN(C2Cc3ccccc3C2)C1)C(=O)CCC(N)=O (configuration not stated)	7.5%	-127.1*	-42.5	7.4%	-10.4%	-1.7%
CCOc1ccccc1N1CSC2=C(C#N)C(c3c(OC)ccc4ccccc34)CC(=O)N2C1 (configuration not stated)	17.1%	-3.2	-8.8	3.8%	?	28.2µM*
CCCN(C(=O)Cn1ncc2c(=O)oc3ccccc3c21)c1cccc(C)c1	-12.9%	3.2	3.6	-3.4%	6.1%	-3.6%
CCOc1ccccc1/C=C/c1onc(C)c1S(=O)(=O)N1CCC(C(=O)N(CC)CC)CC1	14.2%	-95.2*	3.5	11.2%	-14.9%	-7.1%
SMILES	Pin1 inh	KCNH2 3.1 block	KCNH2 WT inh	PGK inhibitor	RGS4 inhibitor	GCN5L2 inh
COc1ccc(N2CC(O)(c3ccc(OC(F)F)cc3)[N+]3=C2CCCC3)cc1 (configuration not stated)	-1.8%	-72.5*	-85.7*	7.0%	22.7%	-1.0%
O=[N+]([O-])c1ccc(N2CCN(C(=S)NCc3ccc(Cl)cc3)CC2)cc1	?	-93.2*	-25.7	-0.8%	-0.3%	-4.6%
COCCCNC(=O)CCCn1c(=O)c2ccccc2n(CC(=O)Nc2ccc(C)cc2Cl)c1=O	-2.7%	.	.	-4.9%	5.3%	0.3%
CCCCN(C(=O)c1ccc(-c2ccc(Cl)cc2)o1)c1c(N)n(CCCC)c(=O)[nH]c1=O	?	3.8	-201.8*	2.8%	?	-0.7%
Cc1cc(C)nc(/N=C(\N)Nc2ccc(OCc3ccccc3)cc2)n1	2.7%	-79.8*	18.2	-1.1%	26.2%	19.6%
S=c1[nH]nc(-c2ccccc2)n1Cc1ccccc1	-8.3%	13.2	0.1	-6.1%	-29.2%	-1.0%
NC(=O)c1ccccc1[N+](=O)[O-]	-2.9%	-5.4	4.0	-10.7%	-10.1%	-10.1%
CN1CCCC2(CCN(C(=O)c3cccn3C)CC2)C1	.	.	.	.	.	2.2%
Cc1ccnc(N2CCC(C(=O)NCc3ccc4c(c3)OCO4)CC2)n1	?	-16.2	-194.8*	i	-2.7%	2.6%
OCC1(CCOc2ccccc2)CCN(C2Cc3ccccc3C2)CC1	-8.9%	-76.6*	15.2	-1.5%	-9.5%	-4.9%
CCn1cc(CN2CCC(C(=O)Nc3cccc(-c4cccc(F)c4)c3)CC2)cn1	-3.4%	-46.2	29.7	-2.1%	13.8%	-3.6%
COc1ccc(-c2c(-c3ccsc3)oc(=O)c3cc(OC)c(OC)cc23)cc1	2.2%	20.1	-8.2	5.0%	15.9%	-6.5%
COc1ccc(NC(=O)CSC2=Nc3ccccc3C3=NC(CC(=O)NCCc4ccccc4)C(=O)N23)cc1 (configuration not stated)	45.6%	.	.	1.3%	-37.4%	-18.5%
Cc1ccc(N(CC(O)CN2CCCC2)S(=O)(=O)c2ccc(C)cc2)cc1 (configuration not stated)	-1.7%	-104.5*	-47.5	4.0%	-15.3%	36.3%
COC(=O)c1oc2ccccc2c1NC(=O)/C=C/C(=O)O	-7.5%	-74.3*	-10.0	-6.4%	19.5%	-1.3%
CCCSc1nnc(Cc2cc(=O)[nH]c(=O)[nH]2)n1-c1cc(C)ccc1C	-3.4%	10.1	-89.0*	-4.3%	23.2%[11.4 µM]	-4.3%
COc1cc(C2Nc3ccccc3C(=O)N2Cc2ccccc2)ccc1OCc1ccc(NC(C)=O)cc1 (configuration not stated)	-3.8%	.	.	.	.	.
COCC(C)N1CCC(n2nccc2NC(=O)c2ccccc2Cl)CC1 (configuration not stated)	-3.1%	-28.9	30.9	i	8.8%	.
Cc1ccc(N)c(Cl)c1	.	.	.	.	.	8.0%
COc1ccc(-c2cc(C(=O)N3CCN(c4ncccn4)CC3)c3ccccc3n2)cc1OC	7.4%	-142.4*	15.6	-1.1%	-39.9%	-9.4%
